# High-throughput results (PubChem)
# D1 agonist = activates the human D1 dopamine receptor. P21728. HEK293 T-REx D1 cells, calcium flux, agonist mode. activation, % at 2 µM. actives 1% (n = 360,000). AID 504660; further: 0% is about no effect
#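 Inducible HEK293 T-REx D1 cells, force-coupled to calcium signalling, were plated at 4000 cells/well with tetracycline and held overnight at 30 C. After no-wash calcium dye loading, compound-evoked calcium rise over 180 s flagged agonists.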
# D1 PAM = enhances dopamine response at the human D1 receptor; HEK293 TREx D1 cells, calcium flux, dopamine EC20 potentiation; potentiation, % at 10 µM; actives 0.036% (n = 360,000); in the data active means potentiation above about 30%; further: 0% is about no effect
# TRHR agonist = TRH receptor (human) agonism; P34981; TRHR cells, calcium flux fluo-8, FDSS agonist mode; activation, % at 2 µM; actives 0.18% (n = 360,000); AID 493084; further: 0% is about no effect
# Target sequence (P34981 whole entry, looked up): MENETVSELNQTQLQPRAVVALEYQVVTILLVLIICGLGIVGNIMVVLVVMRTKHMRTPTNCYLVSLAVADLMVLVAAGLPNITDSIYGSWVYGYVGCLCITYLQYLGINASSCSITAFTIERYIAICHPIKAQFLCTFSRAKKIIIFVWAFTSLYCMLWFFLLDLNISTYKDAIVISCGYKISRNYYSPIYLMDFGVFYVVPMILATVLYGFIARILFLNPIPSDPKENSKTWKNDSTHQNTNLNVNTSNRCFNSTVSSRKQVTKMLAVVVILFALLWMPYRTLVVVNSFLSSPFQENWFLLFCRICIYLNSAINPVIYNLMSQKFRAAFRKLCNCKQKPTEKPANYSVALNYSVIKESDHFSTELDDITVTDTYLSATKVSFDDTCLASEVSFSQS
#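 TRHR-expressing cells loaded with fluo-8 calcium dye; 23 nL library compound pin-transferred, kinetic FDSS fluorescence (Ex 480/Em 530) recorded about 180 s for agonist-induced calcium release, before a 10 nM TRH EC20 addition for potentiator mode.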
# D1 antagonist = blocks dopamine activation of the human D1 receptor; P21728; HEK293 TREx D1 cells, calcium flux, dopamine EC80; stronger effect = lower value; activity change, negative = inhibition, % at 10 µM; actives 3.2% (n = 360,000); AID 504652; in the data active means activity change below about -30%; further: on the % scale 0 is the no-effect control and ±100 the full control effect
#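 Calcium flux readout: force-coupled, inducible Hek293 Trex D1 line, cells induced overnight at 30 C with tetracycline, dye-loaded 30–90 min at RT. Antagonism scored against EC80 dopamine challenge given 180 s after compound.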
# TRHR enhancer = allosterically enhances the human TRH receptor; AID 493056; actives 0.66% (n = 360,000); TRHR cells, fluo-8 calcium fluorescence, EC20 TRH enhancement; enhancement, % at 2 µM; in the data active means enhancement above about 30%; further: 0% is about no effect
#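 Enhancer read-out: after compound pinning and an initial kinetic agonist-mode read, an EC20 of TRH (10 nM final) was injected and fluo-8 calcium signal (Ex 480/Em 530) followed at 1 s/cycle for 100 cycles in TRHR-expressing cells.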
# Active calls of the source: *; x = not tested or not shown. Shown are actives, neighbours in structure and some others; about 4.6% of the full set was active somewhere. Unless noted, no stated cut-off is given here; in the data, active means activation above about 30%; inactive means the rest.
SMILES,D1 agonist,D1 PAM,TRHR agonist,D1 antagonist,TRHR enhancer
Cc1cc(C)n2ncc(C(=O)Nc3ccc(Cl)c(Cl)c3)c2n1,-1,3,1,-5,3
CC1CCCC(NC(=O)c2ccc(CNc3c(N4CCCC4)c(=O)c3=O)cc2)C1C (stereo unspecified),1,-10,0,-32*,17
Cc1cc(NC(=O)c2c(-c3c(Cl)cccc3Cl)noc2C)n(C)n1,3,-11,0,-50*,13
Cc1cc(OCC(=O)Nc2nnc(C3CC3)s2)ccc1C(C)C,3,-1,2,0,36*
CCCCc1ccc(C(=O)Nc2ccc3nc(N4CCN(CC)CC4)cc(C)c3c2)cc1,5,-1,0,-59*,-1
O=C(NC1CC1)c1cc2cc(Br)ccc2s1,7,-12,0,-32*,-5
CC1(C)CC(=O)C2=C(C1)Nc1ccccc1N1C(=O)c3ccccc3C21 (stereo unspecified),5,-2,1,-42*,-6
Cn1c(=O)c(Oc2ccc(Cl)cc2)c(O)c2ccccc21,2,3,0,5,9
CCOc1ccccc1NC(=O)Cc1csc(COc2cccc(C)c2)n1,68*,1,3,1,-5
O=C(COc1ccccc1C(=O)NCc1ccccc1)Nc1ccccc1,4,-3,0,-35*,-2
COc1ccc(C)cc1NC(=O)CSc1nnc(-c2ccco2)n1N,1,-6,-1,-19,9
COC(=O)c1cn(NC(=O)/C=C/c2ccc(OC)c(OC)c2)c(=O)c2ccccc12,0,-11,1,-74*,0
CCNC(=S)NNC(=O)c1cc(CC(C)C)nc2ccccc12,2,-1,0,-46*,-5
COc1ccc(C2(O)CC3CCC(C2)N3c2cc(C)nc(-c3ccccc3)n2)cc1 (stereo unspecified),5,-2,2,16,0
Cc1ccccc1Nc1nn2c(=O)c3ccc(C(=O)NCc4ccccc4)cc3nc2s1,-1,-5,0,11,0
Cc1cccc(C(=O)C2CCN(S(=O)(=O)c3ccc(C(=O)O)cc3)CC2)c1,4,-4,-1,0,0
CCC(=O)Nc1ccc(Oc2ccc3c(c2)C(=O)NC3=O)cc1,2,7,0,-3,-1
Cc1ccc(-n2ncc3c(N(CC(C)C)CC(C)C)ncnc32)c(C)c1,0,3,0,-7,2
CC(=O)N1CCc2cc(S(=O)(=O)N3CCCCCC3)ccc21,8,-2,0,6,-1
O=C(Nc1ccccc1Oc1cccnc1)C1CCCN(C/C=C/c2ccc(F)cc2)C1 (stereo unspecified),5,1,-1,-30*,1
CCOC(=O)c1cc(S(=O)(=O)NCC2CCN(Cc3cccc(C)c3)CC2)cn1C,10,-3,1,1,-4
O=C(NCCCN1CCOCC1)c1ccc(CS(=O)(=O)Cc2ccccc2Cl)o1,2,1,-1,-45*,-1
O=C(c1cc(COc2c(F)cccc2F)on1)N1CCC(c2ccncc2)CC1,12,-2,-1,-10,7
CCCn1ncc([C@@H]2C[C@H]3CN(Cc4cccc(Cl)c4)C(=O)[C@]34CCCN24)c1C,0,0,-2,-31*,-5
Brc1cccc(CNCCSc2nnnn2-c2ccccc2)c1,5,5,-2,7,-3
N/C(COc1ccccc1)=N\NS(=O)(=O)c1ccccc1,3,-6,0,5,31*
CCOC(=O)c1ccccc1NC(=O)c1cc2ccccc2o1,14,0,1,18,-10
COC(=O)c1cc(NC(=O)CSc2nnc(N)s2)ccc1Cl,2,-4,0,10,34*
COc1ccc(-c2nc(CN3CCC(C(=O)NCCc4ccccc4)CC3)c(C)o2)cc1OC,1,0,0,-23,20
